In all, about 52,000 compounds went through this assay and about 4,300 (8.3%) were called active. What follows is part of a selection rich in actives, with near analogues and random picks from the rest. Values without a mark were called inactive. Rule as the data show it: active = survival mostly below about 52% (no sharp cut-off); inactive = mostly above about 56%.

The test system of this assay is DeltatarO mutant. The assay can be described thus: S. aureus survival, RN4220 and DeltatarO strains – OD600, teichoic acid synthesis inhibitors, primary screen (AID 463173). The settings on record: S. aureus RN4220 wild type/DeltatarO growth, OD600, 18 h, stronger effect = lower value, screened at 18.75 µg/mL (by protocol).
In the case of `O=C(CN1C(=O)COc2ccc(S(=O)(=O)N3CCCCCC3)cc21)N1CCN(c2cccc(Cl)c2)CC1`, the survival is 95%.

Take `CCCOC(=O)c1c(NC(=O)c2nc3ncccn3n2)sc(C(=O)OCC)c1C`: the survival was 68%.

Take `COc1ccc(OC)c(C2CC(=O)c3c([nH]c(C(=O)OC4CCC(C)CC4)c3C)C2)c1` (stereo not given): the survival was 81%.

On to `O=C(c1ccco1)N1CCN(Cc2cccc(Br)c2)CC1`, for which the survival is 95%.

Take `Cc1cccc(OCc2nc(C#N)c(NCc3ccccc3Cl)o2)c1`: the survival is 53%.

`CCOC(=O)c1c(NC(=O)c2cc(-c3ccc(OC)c(OC)c3)on2)sc2c1CCCC2`: the survival is 52%.

For the compound `Cc1ccc(-c2cc(-c3ccc4c(c3)NC(=O)CO4)nc3c2COc2ccc(C)cc2-3)cc1`, the survival is 96%.

`CC(C)OCCCNC(=O)C(=O)Nc1c2c(nn1-c1ccccc1)CS(=O)(=O)C2`: the survival is -5% (active).

Turning to `CC1CN(c2ccc(Cl)cc2)c2nc3c(c(=O)n(CC(=O)O)c(=O)n3C)n2C1` (stereo not given), the survival was 84%.

`CCCC(=O)N(c1ccc2oc3c(c2c1)CCCC3)S(=O)(=O)c1cc(C)ccc1C`: the survival was 35% (active).

For `COc1ccc(NC(=O)CSc2nc3ccccc3nc2N2CCOCC2)c(OC)c1`, the survival was 76%.

For the compound `CCCCN(CCCC)C1=C(C(=O)c2ccccc2)N(C)S(=O)(=O)c2ccccc21`, the survival is 72%.

Turning to `O=C(CSc1nc2cc(C(=O)NC3CCCC3)ccc2c(=O)n1CC1CCCO1)c1cccc(Cl)c1` (stereo not given), the survival was 20% (active).

`Cc1ccc(CNC(=O)c2cc3c(=O)n4cccc(C)c4nc3s2)cc1`: the survival is 54% (active).

In the case of `COc1ccc(NC(=O)Cn2c(=O)oc3cc(Cl)ccc32)c(OC)c1`, the survival was 91%.

`Cc1ccc2c(=O)cc(C(=O)Nc3nnc(CC(C)C)s3)oc2c1C`: the survival is 61%.

For `COc1cc(OC)cc(C(=O)N2CCC(c3ccncc3)CC2)c1`, the survival is 89%.

In the case of `Cc1cccc(NC(=O)Cn2nc(C)c3nn(-c4ccc(Cl)cc4)c(C)c3c2=O)c1C`, the survival is 94%.

Consider `CCc1nnc2c3ccccc3nc(Nc3ccc(F)c(Cl)c3)n12`, for which the survival was 62%.

With `COc1cccc(-c2nc(S(=O)(=O)c3ccccc3)c(N3CCC(C)CC3)o2)c1`, the survival was 50%.

For `COc1ccc(OCC(=O)NCC(c2ccc(OC)cc2)N2CCCCC2)cc1` (stereo not given), the survival is 79%.

As for `CC1=C(C(=O)Nc2cccc(C(F)(F)F)c2)C(c2ccccc2)n2ncnc2N1` (stereo not given), the survival was 103%.

`CCOC(=O)c1[nH]c2ccccc2c1NC(=O)c1cc(OC)cc(OC)c1`: the survival was 48% (active).

Consider `COc1cc(NC(=O)C2CCCN(S(=O)(=O)c3ccc4c(c3)CCCC(=O)N4)C2)cc(OC)c1` (stereo not given), for which the survival is 94%.

For `O=c1c2c3c(sc2nnn1Cc1ccc(Br)cc1)CCCC3`, the survival was 37% (active).

Take `Brc1ccc(-c2cc3c(N4CCN(c5ccccc5)CC4)nccn3n2)cc1`: the survival is 194%.

For `CCCNC(=O)c1cc(-c2ccccc2)on1`, the survival was 95%.

Take `CCOC(=O)c1c(C)[nH]c(C)c1S(=O)(=O)N1CCC(C(=O)Nc2ccc(C)c(Cl)c2)CC1`: the survival was 79%.

For the compound `Cc1cccc2c1N(Cc1ccccc1OCCC(C)C)C(=O)C2=O`, the survival is 2% (active).

Turning to `Cc1ccc2nc(Cl)c3cc(C(=O)N4CCCCC4)sc3c2c1`, the survival was -8% (active).

For the compound `CCOc1ccc(-c2cc(C(=O)NCCc3ccc(Cl)cc3)c3ccccc3n2)cc1`, the survival was 81%.

Turning to `COc1ccccc1N1CCN(S(=O)(=O)c2c(C)sc3ncn(CC(=O)N(C)c4ccc(Cl)cc4)c(=O)c23)CC1`, the survival is 65%.

As for `COCCNC(=O)c1ccc2c(c1)NC(=O)C(CS(=O)(=O)Cc1ccc(F)cc1Cl)N2` (stereo not given), the survival was 130%.

Take `CC1=C(C(=O)Nc2cccnc2)C(c2ccccc2Cl)n2nc(-c3ccccc3)nc2N1` (stereo not given): the survival was 74%.

Consider `Cc1ccc(C(=O)N2CCC(C(N)=O)CC2)cc1NC(=O)c1nsc2ccccc12`, for which the survival was 87%.

In the case of `CC1(C)C(=O)N(CC(=O)Nc2ccc(Cl)cc2)c2ccccc21`, the survival is 83%.

Regarding `O=C(CSc1nc2ccccc2n1Cc1ccccc1F)NCc1ccccc1`, the survival is 97%.

As to `CCCCc1nn2c(=O)cc(COC(=O)c3ccccc3NC(=O)C3CCCCC3)nc2s1`, the survival is 71%.

Regarding `CC(=O)c1cccc(Nc2nc(-c3cccc(C)c3)nc3ccccc23)c1`, the survival was 4% (active).

For the compound `COc1ccc(NC(=O)c2c(NC(=O)C(F)(F)F)sc3c2CCCCC3)cc1`, the survival was 2% (active).

For the compound `COc1ccc(C(=O)NCC(c2ccc3c(c2)OCO3)N2CCN(C)CC2)cc1` (stereo not given), the survival was 47% (active).

`Cc1cc(C)cc(NC(=O)c2cccc(C(=O)Nc3cc(C)cc(C)c3)c2)c1`: the survival was 129%.

On to `Cc1ccc(-n2ncc3c(=O)n(Cc4cccc(Cl)c4)cnc32)cc1C`, for which the survival was 91%.

As to `Cc1ccc(O)c(C(CC(=O)NCC2(c3ccccc3)CCCC2)c2ccccc2)c1` (stereo not given), the survival was 82%.

Turning to `O=C(O)CSc1nc2ccccc2nc1N1CCCCC1`, the survival was 56%.

`Cc1cc(C)c(NC(=O)C2CCN(c3nnc(C)c4c(C)n(-c5ccccc5)nc34)CC2)c(C)c1`: the survival was 52% (active).

For the compound `CCN(CC)C(=O)c1cc(-c2ccccc2)on1`, the survival is 101%.

For `Cc1nn(C(C)C(=O)Nc2cccc(F)c2)c(=O)c2c1sc1ccccc12` (stereo not given), the survival was 108%.

On to `O=C(NCc1cccc(F)c1)c1ccc(-n2cnc3cccnc32)cc1`, for which the survival is 97%.

For the compound `O=C(CSc1nc(-c2ccccc2)nc2c1CCCC2)c1ccc(Cl)cc1`, the survival is 76%.

In the case of `Cc1ccccc1-c1noc(-c2ccccc2OCC(=O)Nc2cccc([N+](=O)[O-])c2)n1`, the survival was 51%.

On to `CNCCCc1cc(C)ccc1O`, for which the survival is 59%.

`CCc1cccc(C)c1NC(=O)C1CCN(S(=O)(=O)c2c(C)noc2/C=C/c2c(C)cc(C)cc2C)CC1`: the survival is 81%.

In the case of `CC(C)c1ccc(NC(=O)CCS(=O)(=O)c2ccc(Br)s2)cc1`, the survival is 114%.

Take `CCOC(=O)N1CCN(Cc2nc3cc([N+](=O)[O-])ccc3n2C(C)C)CC1`: the survival is 92%.

For `N/C(=N\c1nc2ccccc2o1)NC(=O)/C=C/c1ccco1`, the survival was 85%.

For `Cc1ccc(Cl)cc1NCc1nnc2n1CCCCC2`, the survival is 101%.

`COCCCn1c(=N)c(S(=O)(=O)c2ccccc2)cc2c(=O)n3cc(C)ccc3nc21`: the survival is 68%.

In the case of `CCNC(=S)N1CCC(NC(=O)C23CC4CC(CC(C4)C2)C3)CC1`, the survival was 80%.

In the case of `COc1ccc(C2CC(=O)N(Cc3ccc(F)cc3)c3ccccc3S2)cc1OC` (stereo not given), the survival was 100%.

As for `COc1ccc(-c2nc(CSCC(=O)N3CCN(c4ccccc4F)CC3)c(C)o2)cc1`, the survival is 35% (active).

For `O=C(CN1CCN(C2CCCCC2)C(=O)C1=O)Nc1ccc(Cl)cc1`, the survival is 86%.

`Cc1ccc(C)c(NC(=O)c2ccc3c(c2)CCN3S(C)(=O)=O)c1`: the survival was 105%.

`COc1ccccc1C(=O)Nc1nc2nc(C)c(Cc3ccccc3)c(=O)n2[nH]1`: the survival is 111%.

In the case of `Cc1cccc(NC(=O)Cn2c(SCC(=O)NCc3ccccc3)nc3ccccc32)c1C`, the survival is 119%.

On to `CCCCNc1nc2c(-c3cccc(C)c3)nnn2c2ccccc12`, for which the survival was 98%.

In the case of `O=C(Nc1cc(-c2nc3cc(Cl)ccc3o2)ccc1Cl)c1cc2ccccc2o1`, the survival is 82%.

Turning to `COc1ccc(CNC(=O)c2ccc3c(c2)N(Cc2c(F)cccc2Cl)C(=O)CS3)cc1`, the survival is 124%.

In the case of `CC(C)(C)C1CCc2c(sc(NC(=O)c3cccc(Cl)c3)c2C(N)=O)C1` (stereo not given), the survival was 70%.

Turning to `Cc1ccc(NC(=O)c2oc3ccc(S(=O)(=O)N4CCCCC4)cc3c2C)c(C)c1`, the survival was 79%.

Take `N#Cc1cc2nc3c(nc2cc1C#N)-c1cccc2cccc-3c12`: the survival was 85%.

As for `CCCCOc1cccc(C(=O)Nc2ccc3oc(-c4cccnc4)nc3c2)c1`, the survival is 46% (active).

For the compound `O=C(OCc1ccccc1)c1ccc(-c2nnn(Cc3ccccc3F)n2)cc1`, the survival was 98%.

For `Cc1ccc(-c2ccc(CCC(=O)O)n2-c2cccc(O)c2)cc1`, the survival is 68%.

In the case of `COc1ccc(-n2nnc(-c3nsc(NC(=O)c4ccc(C)c(C)c4)n3)c2C)cc1Cl`, the survival was 126%.

In the case of `CC(=O)N1CCCc2cc(S(=O)(=O)NCc3cccc(C)c3)ccc21`, the survival is 78%.

As to `CCOC(=O)c1ccc(CN(Cc2ccc(Cl)cc2Cl)S(=O)(=O)c2cccc(Cl)c2)cc1`, the survival is 80%.

In the case of `O=C1c2ccccc2C(=O)N1CCCn1nnc(-c2ccc(N3CCOCC3)cc2)n1`, the survival was 74%.

In the case of `CC1CC(C)CN(C(=O)Cn2cnc3c2c(=O)n(C)c(=O)n3C)C1` (stereo not given), the survival is 107%.

As for `Cc1ccc(-c2cc(C(=O)NCCc3ccccc3)c3ccccc3n2)cc1C`, the survival is 88%.

Regarding `COc1ccccc1Nc1c2c(nc3ccc(NC(=O)c4cccc(F)c4)cc13)CCCC2`, the survival was 70%.

For the compound `Cc1c(Cl)cccc1NC(=O)c1ccc2c(c1)CCN2S(=O)(=O)c1ccccc1`, the survival is 39% (active).

`O=C(Nc1nnc(S(=O)(=O)N2CCN(c3ccc(F)cc3)CC2)s1)c1ccc(Cl)cc1`: the survival is 57%.

In the case of `COc1c(C)cc(NS(=O)(=O)c2ccc3c(c2)OCCO3)cc1C`, the survival was 72%.

`Cc1ccc(NS(=O)(=O)c2ccc(NC(=O)N3CCCC3)cc2)cc1C`: the survival was 75%.

For the compound `O=C(Nc1cccc(C(=O)OCc2cc(=O)n3c4c(sc3n2)CCCC4)c1)c1ccccc1`, the survival was 102%.

In the case of `Cc1cccc(N2CCN(C(=O)Cn3ncc4c5ccccc5n(C)c4c3=O)CC2)c1C`, the survival was 73%.

With `O=C(c1cccn1-c1nnc(N2CCCC2)s1)N1CCN(c2ccccc2)CC1`, the survival is 25% (active).

Turning to `Cc1cc(OC(C)C(=O)N2CCC(c3nc4ccccc4o3)CC2)ccc1Cl` (stereo not given), the survival is 57%.

As for `O=c1c2cnn(-c3ccc(Cl)cc3)c2ncn1Cc1ccc(Cl)cc1Cl`, the survival is 102%.
